# Records with an inconclusive call do not appear. Where a call stands in place of a potency, no number is given. Unmarked numbers belong to inactive results. Calls of active or inactive are those of the source. Calls follow the shape of the full dose curve.
# Target: 5-hydroxytryptamine receptor 2A (Homo sapiens) (UniProt P28223)
# Assay: 5-hydroxytryptamine receptor 2A (HTR2A) small molecule antagonists, cell-based qHTS assay (AID 1963586); also: nearly all actives have a fitted effect of over 45% in size
# Settings: HTR2A-CHO cells, DOI-induced calcium flux, fluorescence; series mostly up to 61.5 µM
# Description: National Center for Advancing Translational Sciences [NCATS]
# Division of Preclinical Innovation [DPI]
# U.S. Environmental Protection Agency [EPA]
# National Institutes of Environmental Health Sciences [NIEHS]
# National Toxicology Program [NTP]
# U.S. Food and Drug Administration [FDA]
# The HTR2A receptor is a subtype of the 5-HT2 receptor that belongs to the serotonin receptor family and is a G protein-coupled receptor (GPCR). The HTR2A-CHO cell line stably expressing human 5-hydroxytryptamine receptor 2A (HTR2A) can be used for screening antagonists of interactions between 5-HT2 and its ligands. The HTR2A-CHO calcium flux assay is a homogeneous fluorescence-based assay for detecting the intracellular calcium level using FDSS kinetic plate reader system.
# Tox21 Assay Protocol Summary:
# HTR2A-CHO cells were dispensed at 2000 cells/3uL/well in 1536-well black-clear bottom plates using a Multidrop Dispenser. After the assay plates were incubated at a 37 C/5% CO2 incubator for 18 h, 3 uL of Dye Loading Buffer was transferred to the assay plate by a Flying Reagent Dispenser. The assay plates were incubated at 37 C for 1h. For antagonist mode, 23 nL of compounds dissolved in DMSO, positive controls or DMSO only was transferred to the assay plate by a pin tool. After 5 min incubation at room temperature, 1.5 uL of 4-Iodo-2,5-dimethoxy-alpha-methylbenzeneethanamine hydrochloride (DOI) at 4nM was added to each well. The fluorescence intensity in the plates was measured using FDSS 7000EX kinetic plate reader for 3 min at 1 sec intervals.
# Chain of 5-hydroxytryptamine receptor 2A (Homo sapiens) (P28223 whole entry, looked up): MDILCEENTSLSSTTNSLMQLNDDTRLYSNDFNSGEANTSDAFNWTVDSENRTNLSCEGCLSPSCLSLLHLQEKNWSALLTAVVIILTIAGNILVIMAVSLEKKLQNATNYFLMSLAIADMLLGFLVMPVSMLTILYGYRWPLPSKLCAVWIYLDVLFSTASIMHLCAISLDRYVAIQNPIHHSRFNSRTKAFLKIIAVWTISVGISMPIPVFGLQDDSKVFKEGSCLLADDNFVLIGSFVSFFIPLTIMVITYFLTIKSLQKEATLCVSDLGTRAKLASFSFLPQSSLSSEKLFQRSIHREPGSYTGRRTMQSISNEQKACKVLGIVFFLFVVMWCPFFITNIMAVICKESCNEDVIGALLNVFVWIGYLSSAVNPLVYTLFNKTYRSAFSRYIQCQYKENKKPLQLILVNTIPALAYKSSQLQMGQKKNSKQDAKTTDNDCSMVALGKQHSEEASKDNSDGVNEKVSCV
Structure (SMILES),Potency,"activity, negative = inhibition"
CCCCC(CC)COS(=O)(=O)O (stereo not given),inactive,–
O=C1NCC2(CCN(CCc3ccccc3)CC2)O1,inactive,–
COc1cc(Cl)ccc1Oc1ccc(Cl)cc1Cl,inactive,–
CCCOC(=O)CC,inactive,–
CCCCCCCCCCC1CO1 (stereo not given),inactive,–
CCCCC(=O)O[C@]1(C(=O)CO)[C@@H](C)C[C@H]2[C@@H]3CCC4=CC(=O)C=C[C@]4(C)[C@@]3(F)[C@@H](O)C[C@@]21C,inactive,–
NC(=O)c1c(Cl)cccc1Cl,inactive,–
CCCOc1sc(C(=O)N2CCC(c3cc(CN)ccc3F)CC2)c(C)c1Br,inactive,–
CC(=O)N(C)C,inactive,–
CCCOc1ccc2c(c1)CC[C@@H]1[C@@H]2CC[C@]2(C)C(OC)CC[C@@H]12 (stereo not given in full),inactive,–
CC(C)CCCCCCCOC(=O)c1ccc(C(=O)OCCCCCCCC(C)C)c(C(=O)OCCCCCCCC(C)C)c1,inactive,–
CCCCCC/C=C\CCCCCCCC(=O)O,inactive,–
CCN(Cc1cccnc1)C(=O)c1cccc(Cl)c1[C@]1(C)C(=O)N(Cc2ccc(OC)cc2OC)c2ccc(Cl)cc21,inactive,–
CC(=O)OCC(=O)[C@@]1(O)[C@H](C)C[C@H]2[C@@H]3CCC4=CC(=O)C=C[C@]4(C)[C@@]3(F)[C@@H](O)C[C@@]21C,inactive,–
O=Cc1ccccc1S(=O)(=O)O,inactive,–
CC(C)C=O,inactive,–
N#CSCSc1nc2ccccc2s1,inactive,–
CSc1c(Cl)c(Cl)c(Cl)c(Cl)c1Cl,inactive,–
CC(C)OC(=O)OCOP(=O)(CO[C@H](C)Cn1cnc2c(N)ncnc21)OCOC(=O)OC(C)C,inactive,–
CCO[Si](CCC1CCC2OC2C1)(OCC)OCC (stereo not given),inactive,–

Structure (SMILES),Potency,"activity, negative = inhibition"
CCCC(C)CC (stereo not given),inactive,–
C[C@H](CCC(=O)O)[C@H]1CC[C@H]2[C@@H]3CC[C@@H]4C[C@H](O)CC[C@]4(C)[C@H]3C[C@H](O)[C@]12C,inactive,–
C1CN(SSN2CCOCC2)CCO1,inactive,–
CC(C)[C@H]1CC[C@H](C)C[C@@H]1O,inactive,–
c1ccc(-c2ccc(-c3ccccc3)cc2)cc1,–,-2.25% [at 12.7 µM]
Cc1cc(=O)oc2cc(N(C)C)ccc12,inactive,–
Cc1c(-c2ccc(O)cc2)n(Cc2ccc(OCCN3CCCCCC3)cc2)c2ccc(O)cc12,inactive,–
CCc1ncc(C)[nH]1,inactive,–
Oc1ccc2ccccc2c1,inactive,–
NNc1nc(-c2ccccc2)cs1,inactive,–
CC(=O)Oc1ccc([N+](=O)[O-])cc1CCl,inactive,–
CC(C)CCCCCOC(=O)CCCCC(=O)OCCCCCC(C)C,inactive,–
N=C(N)N,inactive,–
CC(C)=CCCC(C)CCOC=O (stereo not given),inactive,–
CC1=NN(c2cc(Cl)c(S(=O)(=O)O)cc2Cl)C(=O)C1N=Nc1ccc(S(=O)(=O)O)cc1 (stereo not given),inactive,–
O=C(/C=C/c1ccc(O)c(O)c1)O[C@@H]1C[C@@](OC(=O)/C=C/c2ccc(O)c(O)c2)(C(=O)O)C[C@@H](O)[C@@H]1O,inactive,–
O=S(=O)(O)c1ccccc1/C=C/c1ccc(-c2ccc(/C=C/c3ccccc3S(=O)(=O)O)cc2)cc1,inactive,–
Cc1cc2nc3ccc(=[N+](C)C)cc-3sc2cc1N,inactive,–
O=C(Nc1ccccc1)c1cc(Cl)ccc1O,inactive,–
Cn1cc(C(=O)[C@@H]2CCc3nc[nH]c3C2)c2ccccc21,inactive,–

# From PubChem BioAssay (Tox21)
